Reference: PubChem BioAssay

These molecules were tested against Torsin-1A (Homo sapiens) (UniProt O14656) (assay: small-molecule binders of mutant TOR1A in lysate, primary screen, cell lysate, small-molecule microarray, COS7 lysate, 635/667 nm fluorescence (AID 1150;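 note: score pools 667 nm emission and signal to noise measuring lysate protein binding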)). Settings: COS7 hTOR1A mutant lysate, 635 nm fluorescence, higher = more signal.
Chain of Torsin-1A (Homo sapiens) (O14656 whole entry, looked up): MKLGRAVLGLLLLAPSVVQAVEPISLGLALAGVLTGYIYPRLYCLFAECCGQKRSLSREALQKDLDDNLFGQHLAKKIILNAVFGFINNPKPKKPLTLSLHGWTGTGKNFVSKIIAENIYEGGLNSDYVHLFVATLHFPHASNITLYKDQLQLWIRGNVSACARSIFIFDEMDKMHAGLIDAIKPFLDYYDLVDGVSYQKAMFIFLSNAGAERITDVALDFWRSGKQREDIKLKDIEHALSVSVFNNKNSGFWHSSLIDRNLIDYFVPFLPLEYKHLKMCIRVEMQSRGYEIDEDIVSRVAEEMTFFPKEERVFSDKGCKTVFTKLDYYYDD
Molecule `C=C(COC)/C(=C/C[C@@H](OC(C)=O)c1cccc(OCCO)c1)c1cc(C(=O)OC)ccc1OC` has a composite z-score of -0.0193. `CC(C)(C)OC(=O)CC[C@]1(C(=O)NCCN2CCOCC2)N=C(c2ccc(OCCCO)cc2)O[C@H]1c1ccccc1CN=[N+]=[N-]` was tested, and the composite z-score was 1.06. `CC(=O)NCCCC[C@@H]1NC(=O)[C@@H]2C[C@H](C(=O)NCCCCCCN(C)C)[C@H](c3ccc(O)cc3)N2C1=O` gave a composite z-score of 1.52. In the case of `Cc1ccc(S[C@]2(C(=O)O)CC(=O)N(Cc3ccccc3)[C@@H]2c2ccc(CO)cc2)cc1`, the composite z-score is reported as 0.12. `O=C1c2ccccc2[C@](Cc2ccccc2I)(C(=O)NCC(F)(F)F)[C@H](c2ccc(CO)cc2)N1Cc1ccccc1C(F)(F)F` gave a composite z-score of 0.245. Molecule `O=C1OCCC=C[C@H]2OC34C=CCN(Cc5ccccc5)C(=O)[C@H]3N(CCO)C(=O)[C@@H]4C12` (stereo partly specified) has a composite z-score of -0.261. `C=CCNC(=O)[C@H]1[C@@H]2C(=O)O[C@@H](c3ccccc3)[C@@H](c3ccccc3)N2[C@@H](c2ccccc2OCCO)[C@]12C(=O)N(C(=O)OCCOC)c1ccc(C#CCC(C(=O)OC)C(=O)OC)cc12` was tested, and the composite z-score was 0.946. With `COc1ccc([Si](C)(C)[C@H]2[C@H](CC(=O)N3Cc4ccccc4C[C@H]3CO)O[C@@]3(C(=O)N(Cc4cccc(N5CCOC5=O)c4)c4ccccc43)[C@@H]2C)cc1` the composite z-score was 0.383. `CC(C)N1CC=CC23O[C@@H]4/C=C\CCCOC(=O)C4[C@H]2C(=O)N(CCO)[C@@H]3C1=O` (stereo partly specified) gave a composite z-score of -0.582. In the case of `CC(C)CN1C(=O)[C@@]2(Cc3ccccc31)c1ccccc1C(=O)N(C1CCCCC1)[C@H]2c1ccc(CO)cc1`, the composite z-score is reported as -0.488. `COc1cccc([C@@H]2[C@@H](C)CC[C@H]3C(=O)N4[C@H](c5cccc(OC)c5)[C@@H](C)CC[C@H]4C(=O)N23)c1` showed a composite z-score of 0.824. `CO[C@H]1COC(=O)[C@H](Cc2ccccc2)NC(=O)CC=C[C@@H](C)[C@H](OC)COC(=O)CC=C[C@@H]1C` showed a composite z-score of 0.189. `CO[C@H]1COC(=O)[C@@H](OCc2ccccc2)C=C[C@H](C)[C@@H](OC)COC(=O)[C@H](OCc2ccccc2)C=C[C@@H]1C` showed a composite z-score of 0.128. `O=C1O[C@@H](c2ccccc2)[C@@H](c2ccccc2)N2[C@@H](c3ccc(O)cc3)[C@]3(C(=O)Nc4ccccc43)[C@@H](C(=O)N3CCN(c4ncccn4)CC3)[C@H]12` was tested, and the composite z-score was 0.232. `O=C1O[C@@H](c2ccccc2)[C@@H](c2ccccc2)N2[C@@H](c3ccc(O)cc3)[C@]3(C(=O)Nc4ccc(C#CC5(O)CCCCCC5)cc43)[C@@H](C(=O)Nc3nc4ccccc4s3)[C@H]12` showed a composite z-score of 0.757. `C=CC[C@]1(C(N)=O)N=C(c2ccc(OCCCO)cc2)O[C@H]1c1ccccc1CN=[N+]=[N-]` showed a composite z-score of 0.96. With `COCCOC(=O)N1C(=O)[C@@]2(c3cc(C#CCCO)ccc31)[C@H](C(=O)N1CCCCCCC1)[C@H]1C(=O)O[C@H](c3ccccc3)[C@H](c3ccccc3)N1[C@@H]2c1ccc(O)cc1` the composite z-score was 0.922. Work on `C=CCOC(=O)[C@@H]1[C@H]2C(=O)O[C@H](c3ccccc3)[C@H](c3ccccc3)N2[C@H](c2ccc(OCCOC(=O)[C@H]3C[C@H]4C(=O)N5CCC[C@H]5C(=O)N4[C@H]3c3ccc(O)cc3)cc2)[C@@]12C(=O)Nc1ccccc12` yielded a composite z-score of 0.283. Work on `CO[C@H]1COC(=O)CC=C[C@@H](C)COC(=O)[C@@H](C)NC(=O)CC=C[C@@H]1C` yielded a composite z-score of 0.711. In the case of `C=CCN1C(=O)[C@@]2(O[C@@H](CCn3cc([C@H](O)c4ccccc4)nn3)[C@H]([Si](C)(C)c3ccc(OC)cc3)[C@H]2C)c2cc(N3CCOC3=O)ccc21`, the composite z-score is reported as 0.557. Molecule `CCCC/C=C/[C@H]([C@@H](O)Cc1ccccc1)N(CC#Cc1ccccc1)Cc1ccccc1Br` has a composite z-score of -0.242. `CCOC(=O)[C@H]1C/C=C/C[C@H](C(=O)OCC)C(=O)O[C@H]2[C@@H](OC)O[C@H](CO)[C@@H](OC(=O)Nc3ccc(Br)cc3)[C@@H]2OC1=O` was tested, and the composite z-score was -0.2. In the case of `COC(=O)c1c(CC[C@@H](CO)NC(=O)N[C@H](Cn2cc(-c3cncn3C)nn2)C(C)C)oc(C(C)=O)c1C(=O)OC`, the composite z-score is reported as 0.368. Molecule `COc1ccc([Si](C)(C)[C@H]2[C@H](CCO)O[C@@]3(C(=O)N(Cc4ccc(N5CCCCC5=O)cc4)c4ccccc43)[C@@H]2C)cc1` has a composite z-score of 0.62. `O=C1c2ccccc2[C@](Cc2ccccc2I)(C(=O)O)[C@H](c2ccc(CO)cc2)N1C1CCCCC1` showed a composite z-score of 0.76. With `CCCNC(=O)[C@@]1(Sc2ccc(C)cc2)CC(=O)N(Cc2ccccc2Cl)[C@@H]1c1ccc(CO)cc1` the composite z-score was 0.17.
